Reference: PubChem BioAssay (EPA / NIEHS)
Results filed as inconclusive are left out. Some structures have more than one record in an assay (separate samples or runs), and their calls can disagree. The source made the active and inactive calls. Rule for the calls: active = hit-call score of the fitted dose curve at least 0.9, where 1 is the maximum; inconclusive = response in the unintended direction; inactive = score below 0.9.

read-out: xenobiotic metabolism (CYP1A2), CYP1A2 (gene 1544); assay: CLD_CYP1A2_48hr: CellzDirect (CLD) Gene Expression Assay for xenobiotic metabolism (CYP1A2) at 48 hours (AID 2283703)
Description: CLD_48hr is a cell-based, multiplexed-readout assay that uses hepatocyte, a human liver primary cell, with measurements taken at 48 hours after chemical dosing in a 96-well plate.CLD_CYP1A2_48hr is one of 16 assay component(s) measured or calculated from the CLD_48hr assay. It is designed to make measurements of mRNA induction, a form of inducible reporter, as detected with chemiluminescence signals by Quantitative Nuclease Protection Assay (qNPA) technology.Data from the assay component CLD_CYP1A2_48hr was analyzed at the endpoint, CLD_CYP1A2_48hr, in the positive analysis fitting direction relative to DMSO as the negative control and baseline of activity. Using a type of inducible reporter, gain-of-signal activity can be used to understand changes in the reporter gene as they relate to the gene CYP1A2. Furthermore, this assay endpoint can be referred to as a primary readout. To generalize the intended target to other relatable targets, this assay endpoint is annotated to the cyp intended target family, where subfamily is xenobiotic metabolism.
Human hepatocyte cultures were treated daily for two consecutive days with fresh dosing solutions containing appropriate concentrations of the 320 ToxCast chemicals (chemical identities were blinded to CellzDirect and other ToxCast collaborators), vehicle control (0.2% DMSO), and positive control inducers as summarized in Table 1. Due to the large number of treatment groups and chemicals examined, the ToxCast chemicals were divided into two groups (spanning two independent cultures of hepatocytes from separate donor preparations (Hu778: ToxCast plates 1 and 2; Hu776: ToxCast plates 3 and 4). Each preparation of human hepatocyte cultures was treated with respective vehicle control, medium only control, set of six positive controls/reference chemicals for the five hepatic receptor pathways, and a subset of eight of the ToxCast chemicals (indoxacarb, pyrithiobac-sodium, norflurazon, cyhalofop-butyl, methomyl, thiram, acetochlor, and propiconazole). These replicate data, coupled with internal replicates designed within the blinded ToxCast chemical library, provided additional data to evaluate interindividual differences between hepatocyte preparations and their potential impact on chemical profiles.Cell morphology and integrity were evaluated using phase-contrast microscopy as an indicator of hepatocyte cell health (Tyson & Green, 1987). Cultures for each treatment group (i.e., media, vehicle [0.2% DMSO], positive control inducers [multiple concentrations], and the ToxCast chemicals [multiple concentrations]) were observed and cell morphology was assessed relative to vehicle control cultures at each harvest time point (0, 6, 24, or 48 h). […] Images were evaluated at the conclusion of the study to assess changes in cell integrity and account for the effects of chemical exposure on uncharacteristic changes in concentration-dependent gene expression profiles. The results from these determinations of apparent cytotoxicity were annotated (yes/no) alongside the corresponding qNPA data for reference.At the conclusion of each treatment period, hepatocyte cultures (96-well) were washed with 1 volume of HBSS, lysed by addition of 25 ul ArrayPlate lysis buffer (HTG, Tucson, AZ), and 70 ul/well of Denaturation Oil, denatured by incubation at 95C for 10 min, and frozen at approximately -70C until analysis by nuclease protection assay (qNPA) (Roberts et al., 2007). For qNPA analysis, cell lysates were thawed at 50C for approximately 30 min, qNPA probes were added, and samples were incubated at 95C for 10 min to begin the detection process by denaturing the target RNA, dissociating the duplexes and secondary structure hybridization. At the conclusion of the hybridization period, S1 nuclease reagent was added to each sample to digest all nonprotected nucleotides at 50C for 60-90 min. […]

Row | Compound | outcome | AC50
1 | CCC(C)OC(=O)N1CCCCC1CCO (stereo not given) | inactive | –
2 | c1ccc2[nH]c(-c3cscn3)nc2c1 | – | 1.36 µM (active)
3 | CCCCCOC(=O)COc1cc(N2C(=O)C3=C(CCCC3)C2=O)c(F)cc1Cl | inactive | –
4 | CCOC(=O)C(C)Oc1ccc(Oc2nc3ccc(Cl)cc3o2)cc1 (stereo not given) | inactive | –
5 | COC(=O)c1ccccc1S(=O)(=O)NC(=O)Nc1nc(OC(F)F)cc(OC(F)F)n1 | – | 11 µM (active)
6 | CCOC(=O)[C@H](C)Oc1ccc(Oc2nc3ccc(Cl)cc3o2)cc1 | – | 20 µM (active)
7 | COC(=O)c1ccc(I)cc1S(=O)(=O)NC(=O)Nc1nc(C)nc(OC)n1 | – | 20 µM (active)
8 | COc1c(Cl)ccc(Cl)c1C(=O)O | inactive | –
9 | O=C(O)C1(C(=O)Nc2ccc(Cl)cc2Cl)CC1 | inactive | –
10 | CCCCOC(=O)[C@@H](C)Oc1ccc(Oc2ccc(C(F)(F)F)cn2)cc1 | inactive | –
11 | COC(=O)c1c(Cl)nn(C)c1S(=O)(=O)NC(=O)Nc1nc(OC)cc(OC)n1 | – | 1.13 µM (active)
12 | COC(=O)c1ccc(CNS(C)(=O)=O)cc1S(=O)(=O)NC(=O)Nc1nc(OC)cc(OC)n1 | inactive | –
13 | CCN(CC)C(=O)c1cccc(C)c1 | inactive | –
14 | CCN(Cc1c(F)cccc1Cl)c1c([N+](=O)[O-])cc(C(F)(F)F)cc1[N+](=O)[O-] | – | 0.565 µM (active)
15 | CCOC(=O)C(C)Oc1ccc(Oc2cnc3cc(Cl)ccc3n2)cc1 (stereo not given) | inactive | –
16 | COC(=O)c1cccc(C)c1S(=O)(=O)NC(=O)Nc1nc(OCC(F)(F)F)nc(N(C)C)n1 | – | 5.82 µM (active)
17 | COC(=O)CSc1cc(N=c2sc(=O)n3n2CCCC3)c(F)cc1Cl | inactive | –
18 | CN(C)C(=O)Nc1ccc(Cl)c(Cl)c1 | – | 11.9 µM (active)
19 | CSC(=O)c1cccc2nnsc12 | – | 9.55 µM (active)
20 | CCCN(CCC)c1c([N+](=O)[O-])cc(C(F)(F)F)c(N)c1[N+](=O)[O-] | – | 2.63 µM (active)

Row | Compound | outcome | AC50
21 | CCCCC(CC)CN1C(=O)C2C3C=CC(C3)C2C1=O (stereo not given) | – | 12.6 µM (active)
22 | CCNc1nc(N)nc(Cl)n1 | – | 3.97 µM (active)
23 | CC(C)(C)[C@@H](O)[C@@H](Cc1ccc(Cl)cc1)n1cncn1 | – | 3.97 µM (active)
24 | CCCOC(=O)NCCCN(C)C | inactive | –
25 | CCCN(CCC)C(=O)SCC | inactive | 6.32 µM (active)
26 | CC1(C)C(C=C(Cl)Cl)C1C(=O)OCc1cccc(Oc2ccccc2)c1 (stereo not given) | – | 9.51 µM (active)
27 | CCCOC(=O)c1ccc(C(=O)OCCC)nc1 | inactive | –
28 | CCC(O)=C1C(=O)CC(C(=O)O)CC1=O (stereo not given) | inactive | –
29 | CCCCOCCOCCOCc1cc2c(cc1CCC)OCO2 | – | 5.82 µM (active)
30 | COCCO | inactive | –
31 | C#CCOC(=O)[C@@H](C)Oc1ccc(Oc2ncc(Cl)cc2F)cc1 | inactive | –
32 | OB(O)O | inactive | –
33 | c1ccc(Nc2ccccc2)cc1 | – | 4.82 µM (active)
34 | N#CSCSc1nc2ccccc2s1 | – | 2.82 µM (active)
35 | CCSC(=O)N(CC(C)C)CC(C)C | inactive | –
36 | CCCCCCC(C)OC(=O)COc1nc(F)c(Cl)c(N)c1Cl (stereo not given) | inactive | –
37 | CCCCC(CC)COC(=O)c1ccccc1C(=O)O (stereo not given) | inactive | –
38 | O=C(Nc1ccc([N+](=O)[O-])cc1Cl)c1cc(Cl)ccc1O | – | 0.549 µM (active)
39 | CCOC(=O)COc1cc(-n2ncc(C(F)(F)F)c(C)c2=O)c(F)cc1Cl | inactive | –
